# Records with an inconclusive call do not appear. A call without a number means that no potency is given here. The source made the active and inactive calls. Unless noted, calls come from the whole dose curve.
# Key:
# [1] = Nuclear factor erythroid 2-related factor 2/antioxidant responsive element (Nrf2/ARE) small molecule agonists: qHTS cell viability counter screen in human keratinocytes (AID 1919968; active = well fitted curve in the direction sought with a large enough effect in the repeat runs; an effect the other way counts as inactive or inconclusive; note: nearly all actives have a fitted effect of over 55% in size)
# Outline: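 Parallel cytotoxicity read: KeratinoSens HaCaT cells, compound treatment 23 h, viability by CellTiter-Fluor fluorescence 1 h post-reagent.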
# [2] = Nuclear factor erythroid 2-related factor 2/antioxidant responsive element (Nrf2/ARE) small molecule agonists: luciferase reporter gene qHTS assay in human keratinocytes (AID 1919969); note: nearly all actives have a fitted effect of over 35% in size; note: potency is the fitted concentration of half-maximal effect
# [3] = molecular target: Gonadotropin-releasing hormone receptor (Homo sapiens) (UniProt P30968); test: Human gonadotropin-releasing hormone receptor (GnRHR) small molecule agonists, calcium flux assay in GnRHR-HEK293 cells (AID 1920063); note: nearly all actives have a fitted effect of over 35% in size
# Outline: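 Calcium flux, agonist mode, human GnRHR stably integrated in HEK293; dye 1 h at 37 C before compound; Ex/Em=480/540 kinetic read, 3 min; 15 concentrations, triplicate.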
# [4] = molecular target: KiSS-1 receptor (Homo sapiens) (UniProt Q969F8); test: Human kisspeptin (KISS1R) small molecule agonists, calcium flux assay in KISS1R-HEK293 cells (AID 1920064; active = well fitted curve in the direction sought with a large enough effect in the repeat runs; an effect the other way counts as inactive or inconclusive)
# Outline: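 Triplicate 15-concentration series were applied to dye-loaded human KISS1R HEK293 cells, and agonist-evoked calcium fluorescence was captured for 3 min.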
# [5] = p53 small molecule agonists, cell-based qHTS assay with human liver microsomes: qHTS cell viability counter screen (AID 1963579); note: nearly all actives have a fitted effect of over 45% in size
# Outline: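 Cells carrying the p53 response-element beta-lactamase reporter are treated for 16 h at 37 C with test compounds in the presence of human liver microsomes and NADPH (both 0.5 mg/mL final); ATP-based CellTiter-Glo luminescence then reports viability.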
# [6] = p53 small molecule agonists, cell-based qHTS assay with rat liver microsomes: qHTS cell viability counter screen (AID 1963580); note: nearly all actives have a fitted effect of over 45% in size
# Outline: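 Counter screen for cytotoxicity under metabolic activation: rat liver microsomes and NADPH, 0.5 mg/mL final each, added with compounds to p53RE-bla HCT-116 cells; 16 h at 37 C, then ATP luminescence read.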
# [7] = p53 small molecule agonists, cell-based qHTS assay: qHTS cell viability counter screen (AID 1963581); note: nearly all actives have a fitted effect of over 45% in size
# Outline: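 Multiplexed with the reporter read, a CellTiter-Glo step (30 min, room temperature) gauges ATP-based viability of HCT-116 p53RE-bla cells after 16 h compound incubation at 37 C.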
# [8] = p53 small molecule agonists, cell-based qHTS assay (AID 1963582; active = well fitted activation curve with a large enough effect in the signal ratio in the repeat runs, not every such curve was filed as active; the % refers to the signal ratio)
# Outline: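 Beta-lactamase reporter cells (p53RE-bla) treated with compounds for 16 h at 37 C; FRET substrate, 2 h, room temperature; fluorescence intensity.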
# [9] = molecular target: 5-hydroxytryptamine receptor 2A (Homo sapiens) (UniProt P28223); test: 5-hydroxytryptamine receptor 2A (HTR2A) small molecule antagonists, cell-based qHTS assay (AID 1963586); note: nearly all actives have a fitted effect of over 45% in size
# Outline: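 CHO cells stably expressing human HTR2A were plated for 18 h at 37 C, then loaded with calcium dye for 1 h. Compounds were preincubated 5 min at room temperature before DOI (4 nM solution) was added. Kinetic fluorescence was read for 3 min.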
# [10] = molecular target: 5-hydroxytryptamine receptor 2A (Homo sapiens) (UniProt P28223); test: 5-hydroxytryptamine receptor 2A (HTR2A) small molecule agonists, cell-based qHTS assay (AID 1963587); note: nearly all actives have a fitted effect of over 30% in size
# Outline: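 HTR2A-CHO cells, plated 18 h at 37 C/5% CO2, dye-loaded 1 h at 37 C; compounds in DMSO added by pin tool (agonist mode). Intracellular calcium flux read as kinetic fluorescence on FDSS over 2 min at 1 s intervals.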
# [11] = molecular target: Muscarinic acetylcholine receptor M1 (Homo sapiens) (UniProt P11229); test: Cholinergic receptor muscarinic 1 (CHRM1) small molecule antagonists, cell-based qHTS assay (AID 1963588); note: nearly all actives have a fitted effect of over 40% in size
# Outline: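 Compounds were tested at 15 concentrations in three independent runs. Dye-loaded CHRM1-CHO cells were exposed 5 min at room temperature before stimulation by acetylcholine added at 50nM. Intracellular calcium was read kinetically on FDSS for 3 min.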
# [12] = molecular target: Muscarinic acetylcholine receptor M1 (Homo sapiens) (UniProt P11229); test: Cholinergic receptor muscarinic 1 (CHRM1) small molecule agonists, cell-based qHTS assay (AID 1963589); note: nearly all actives have a fitted effect of over 35% in size; note: potency is the fitted concentration of half-maximal effect
# Outline: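 qHTS, 15-point titration, 3 independent runs: compounds pin-transferred onto dye-loaded CHRM1-CHO cells (human M1), calcium fluorescence followed every second to detect agonism.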
# [13] = cAMP Responsive Elements (CRE) small molecule agonists, cell-based qHTS assay (AID 1963590)
# Outline: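 Quantitative HTS for CRE agonists: HEK 293T CRE-bla cells, overnight plating, 3 h compound incubation at 37 C/5% CO2, then 2 h room-temperature LiveBLAzer B/G FRET substrate loading.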
# [14] = cAMP Responsive Elements (CRE) small molecule antagonists, cell-based qHTS assay (AID 1963591; active = well fitted inhibition curve with a large enough effect in the signal ratio in the repeat runs, not every such curve was filed as active; the % refers to the signal ratio)
# Outline: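 Fluorescence intensity from cleaved LiveBLAzer B/G substrate (2 h, room temperature) quantified CRE-bla activity in HEK 293T cells exposed 3 h to compound with 0.25 uM final NKH477.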
# [15] = molecular target: Beta-2 adrenergic receptor (Homo sapiens) (UniProt P07550); test: Adrenergic beta2 receptor (ADRB2) small molecule agonists, cell-based qHTS assay (AID 1963593);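 note: CHO cells stably overexpressing human ADRB2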
# Outline: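 CHO cells stably over-expressing ADRB2 were plated overnight at 37C, then dosed with compounds plus a stimulation mix containing 100uM IBMX and 25uM Ro-20-1724 for 0.5hr at room temperature. cAMP was measured by HTRF competition, 1hr.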
# [16] = molecular target: D(2) dopamine receptor (Homo sapiens) (UniProt P14416); test: Dopamine D2 receptor (DRD2) small molecule antagonists, cell-based qHTS assay (AID 1963595; active = well fitted inhibition curve with a large enough effect in the signal ratio in the repeat runs, with a control signal flat; the % refers to the signal ratio; note: potency is the fitted concentration of half-maximal effect)
# Outline: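 In this cell-based antagonist screen, compounds act for 10 min at room temperature before a 30 min challenge with 12 nM quinpirole and 200 nM NKH477. cAMP is quantified by HTRF competition in DRD2-HEK293 cells containing 0.1 mM Ro20-1724.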
# [17] = G protein-coupled receptor (GPCR) small molecule agonists, calcium flux assay: HEK293 wild type cell line counter screen (AID 1920065)
# Outline: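 Non-specific calcium responders were flagged by adding DMSO-dissolved compounds to dye-loaded cells and reading 480/540 nm fluorescence each second for 3 min; ATP served as positive control.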
# [18] = molecular target: Beta-2 adrenergic receptor (Homo sapiens) (UniProt P07550); test: Adrenergic beta2 receptor (ADRB2) small molecule antagonists, cell-based qHTS assay (AID 1963592); note: nearly all actives have a fitted effect of over 50% in size; note: potency is the fitted concentration of half-maximal effect
# Outline: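 Assay format: CHO-ADRB2 cells, 18-20hr seeding at 37C/5% CO2, then compound plus 1nM isoproterenol agonist mix for 0.5hr RT. Homogeneous time-resolved fluorescence cAMP detection after 1hr, expressed as 665/615 nm ratio.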
# [19] = molecular target: D(2) dopamine receptor (Homo sapiens) (UniProt P14416); test: Dopamine D2 receptor (DRD2) small molecule agonists, cell-based qHTS assay (AID 1963594); note: nearly all actives have a fitted effect of over 35% in size
# Outline: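 HEK293 cells stably expressing DRD2 were cultured 24 h at 37 C, then given Ro20-1724 (0.1 mM final) and compounds for 10 min at room temperature. NKH477 (200nM) was then added for 30 min. cAMP was read by HTRF.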
# Chain of KiSS-1 receptor (Homo sapiens) (Q969F8 whole entry, looked up): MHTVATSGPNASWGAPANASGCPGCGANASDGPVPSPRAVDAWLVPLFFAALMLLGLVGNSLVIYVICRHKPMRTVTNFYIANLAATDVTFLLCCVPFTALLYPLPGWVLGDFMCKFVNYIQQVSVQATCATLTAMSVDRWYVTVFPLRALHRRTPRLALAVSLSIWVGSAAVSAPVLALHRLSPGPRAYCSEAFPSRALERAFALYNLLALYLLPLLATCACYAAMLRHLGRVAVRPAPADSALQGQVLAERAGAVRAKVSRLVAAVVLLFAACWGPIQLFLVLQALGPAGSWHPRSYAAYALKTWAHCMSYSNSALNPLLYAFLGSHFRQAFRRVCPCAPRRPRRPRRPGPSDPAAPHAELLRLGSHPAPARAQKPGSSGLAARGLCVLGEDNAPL
# Chain of 5-hydroxytryptamine receptor 2A (Homo sapiens) (P28223 whole entry, looked up): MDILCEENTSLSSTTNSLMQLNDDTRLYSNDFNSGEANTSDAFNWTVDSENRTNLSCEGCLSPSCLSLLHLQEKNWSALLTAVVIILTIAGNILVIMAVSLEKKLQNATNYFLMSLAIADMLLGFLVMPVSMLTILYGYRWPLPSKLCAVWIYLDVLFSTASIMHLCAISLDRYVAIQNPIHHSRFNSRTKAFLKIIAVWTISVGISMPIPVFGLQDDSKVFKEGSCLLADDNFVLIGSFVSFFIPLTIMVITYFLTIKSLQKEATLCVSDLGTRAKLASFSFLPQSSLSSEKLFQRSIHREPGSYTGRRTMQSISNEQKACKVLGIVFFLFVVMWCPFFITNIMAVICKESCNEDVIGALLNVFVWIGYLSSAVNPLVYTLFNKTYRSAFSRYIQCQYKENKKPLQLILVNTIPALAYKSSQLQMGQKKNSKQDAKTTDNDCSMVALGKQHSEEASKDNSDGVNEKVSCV
# Chain of Gonadotropin-releasing hormone receptor (Homo sapiens) (P30968 whole entry, looked up): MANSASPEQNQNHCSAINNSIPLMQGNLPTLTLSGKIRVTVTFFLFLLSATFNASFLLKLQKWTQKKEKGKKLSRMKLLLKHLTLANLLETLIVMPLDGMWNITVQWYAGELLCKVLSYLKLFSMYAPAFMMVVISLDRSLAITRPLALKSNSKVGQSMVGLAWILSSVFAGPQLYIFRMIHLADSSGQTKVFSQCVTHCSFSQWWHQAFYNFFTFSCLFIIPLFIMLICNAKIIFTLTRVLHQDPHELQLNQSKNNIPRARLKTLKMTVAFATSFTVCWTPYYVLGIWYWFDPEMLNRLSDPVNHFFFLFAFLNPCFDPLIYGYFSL
# Chain of Muscarinic acetylcholine receptor M1 (Homo sapiens) (P11229 whole entry, looked up): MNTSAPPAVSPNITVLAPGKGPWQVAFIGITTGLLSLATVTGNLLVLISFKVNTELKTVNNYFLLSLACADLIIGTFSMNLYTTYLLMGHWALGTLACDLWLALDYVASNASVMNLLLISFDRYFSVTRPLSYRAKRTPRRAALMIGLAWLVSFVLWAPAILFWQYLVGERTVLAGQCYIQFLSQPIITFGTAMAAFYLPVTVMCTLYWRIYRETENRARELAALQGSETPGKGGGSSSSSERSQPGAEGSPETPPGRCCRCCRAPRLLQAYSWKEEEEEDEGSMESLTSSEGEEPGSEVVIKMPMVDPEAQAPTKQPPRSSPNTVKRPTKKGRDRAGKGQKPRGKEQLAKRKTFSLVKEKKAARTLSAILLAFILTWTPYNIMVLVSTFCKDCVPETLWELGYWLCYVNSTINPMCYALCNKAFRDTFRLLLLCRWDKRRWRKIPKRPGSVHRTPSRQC
# Chain of Beta-2 adrenergic receptor (Homo sapiens) (P07550 whole entry, looked up): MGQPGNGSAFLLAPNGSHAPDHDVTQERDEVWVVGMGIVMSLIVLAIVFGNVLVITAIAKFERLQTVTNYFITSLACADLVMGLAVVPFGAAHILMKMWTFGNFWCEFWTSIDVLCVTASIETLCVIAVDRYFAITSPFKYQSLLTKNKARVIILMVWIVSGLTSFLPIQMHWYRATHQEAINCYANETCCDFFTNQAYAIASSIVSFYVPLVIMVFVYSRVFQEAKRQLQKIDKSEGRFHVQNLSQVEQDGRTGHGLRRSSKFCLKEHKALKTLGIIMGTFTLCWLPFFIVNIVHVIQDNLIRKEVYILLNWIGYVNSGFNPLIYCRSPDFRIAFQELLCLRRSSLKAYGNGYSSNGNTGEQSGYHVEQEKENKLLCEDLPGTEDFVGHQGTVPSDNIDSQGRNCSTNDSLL
# Chain of D(2) dopamine receptor (Homo sapiens) (P14416 whole entry, looked up): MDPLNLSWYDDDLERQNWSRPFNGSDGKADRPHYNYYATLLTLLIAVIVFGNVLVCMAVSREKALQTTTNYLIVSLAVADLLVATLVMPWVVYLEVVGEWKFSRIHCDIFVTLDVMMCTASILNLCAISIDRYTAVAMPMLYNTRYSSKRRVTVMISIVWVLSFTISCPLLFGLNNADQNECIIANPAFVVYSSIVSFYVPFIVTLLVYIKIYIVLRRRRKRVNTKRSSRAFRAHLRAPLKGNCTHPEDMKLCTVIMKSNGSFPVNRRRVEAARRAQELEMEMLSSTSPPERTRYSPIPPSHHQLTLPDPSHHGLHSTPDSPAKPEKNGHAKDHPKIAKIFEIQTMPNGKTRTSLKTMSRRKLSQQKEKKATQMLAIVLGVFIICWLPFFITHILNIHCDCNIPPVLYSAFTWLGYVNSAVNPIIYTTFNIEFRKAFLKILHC
SMILES,Potency [1],Potency [2],Potency [3],Potency [4],Potency [5],Potency [6],Potency [7],Potency [8],Potency [9],Potency [10],Potency [11],Potency [12],Potency [13],Potency [14],Potency [15],Potency [16],Potency [17],Potency [18],Potency [19]
COCCOC(=O)CC#N,inactive,inactive,inactive,inactive,inactive,inactive,inactive,inactive,inactive,inactive,inactive,inactive,inactive,inactive,inactive,inactive,,,
OCc1c[nH]c2ccccc12,inactive,61.1 µM (active),inactive,inactive,,inactive,,,inactive,,inactive,0.0031 µM (active),,,,inactive,inactive,,
CC1=C(C(=O)O)N2C(=O)[C@@H](NC(=O)[C@H](N)c3ccccc3)[C@H]2SC1,inactive,inactive,inactive,inactive,,,inactive,inactive,,,,,inactive,inactive,inactive,inactive,inactive,inactive,inactive
O=C(CCCN1CC=C(n2c(=O)[nH]c3ccccc32)CC1)c1ccc(F)cc1,inactive,inactive,inactive,inactive,,,,,,,,,,,,0.0211 µM (active),inactive,,inactive
CC(C)N(c1ccccc1)C(C)C,inactive,inactive,inactive,inactive,,inactive,,,inactive,inactive,inactive,inactive,inactive,inactive,,inactive,inactive,inactive,inactive
CC(C)OC(=O)c1cc(C(=O)OC(C)C)cc([N+](=O)[O-])c1,inactive,inactive,inactive,inactive,,inactive,,,inactive,inactive,inactive,inactive,,,,inactive,inactive,62.6 µM (active),inactive
CCN1CCN(C(=O)N[C@@H](C(=O)N[C@@H]2C(=O)N3[C@@H]2SC(C)(C)[C@H]3C(=O)O)c2ccccc2)C(=O)C1=O,inactive,inactive,inactive,inactive,,inactive,inactive,,,,,,inactive,inactive,,inactive,inactive,inactive,inactive
CCC1Nc2cc(Cl)c(S(N)(=O)=O)cc2S(=O)(=O)N1 (stereo unspecified),inactive,inactive,inactive,inactive,,inactive,inactive,,,inactive,inactive,inactive,inactive,inactive,inactive,inactive,inactive,,inactive
CC(=O)OCC(=O)[C@H]1CC[C@H]2[C@@H]3CCC4=CC(=O)CC[C@]4(C)[C@H]3CC[C@]12C,inactive,inactive,inactive,inactive,,,inactive,,,inactive,,inactive,,,,inactive,inactive,inactive,
